# Data as given in PubChem BioAssay AID540276 (National Center for Advancing Translational Sciences (NCATS), 2011).
# The whole screen tested about 300,000 compounds, of which about 5,400 (1.8%) were called active. Another 28% or so got no clear call; they are omitted. This is one part of a sample in which actives are shown more often than they occur. Values without a mark were called inactive. The call rests on the fitted dose curve; tested in HEK293 cells.
# Assay: qHTS for inhibitors of binding or entry into cells for Marburg Virus
# Conditions: Marburg virus pseudotyped entry inhibition, cell reporter; series mostly up to 37.8 µM; activity change, negative = inhibition: at the top concentration
# On the % scale 0 is the no-effect control and ±100 the full control effect; potency means the concentration at half of the fitted maximal effect.
Structure (SMILES),Potency,"activity change, negative = inhibition"
CSc1nc(-c2ccccc2)nc(C(Cl)Cl)n1,3.55 µM (active),–
O=C(O)c1ccc(/C=N/Nc2nc(N3CCCCC3)nc(N3CCCCC3)n2)cc1,–,16% [at 46.1 µM]
COC(=O)N(C)C1=C(C(=O)N2CCOCC2)CCCC1,–,-9.8%
CCC(=O)N(Cc1cc2cc(OC)ccc2[nH]c1=O)c1ccccc1C,–,-17.6% [at 46.1 µM]
CCN(CC)S(=O)(=O)c1ccc(CNC(=O)CN2C(=O)NC3(CCc4ccccc43)C2=O)cc1 (configuration not stated),–,5.63%
Cc1c(Cl)cccc1NC(=S)NCC(O)c1ccccc1 (configuration not stated),–,-1.89%
Cc1c(CCO)c(=O)n(-c2ccccc2)n1S(=O)(=O)c1ccc(F)cc1,–,4.52%
Cc1cc(Br)ccc1NC(=O)c1cnc(N2CCN(c3ccccn3)CC2)c2ccccc12,9.2 µM (active),–
Cc1cc([N+](=O)[O-])c(=O)[nH]c1C,–,19.3%
COc1ccc(-n2ncc3c2CC(C)(C)CC3NC(=O)CCc2c(C)nn(C)c2C)cc1 (configuration not stated),–,-0.487% [at 46.1 µM]
O=C(NNc1ccccc1Cl)C(O)(c1cccc(C(F)(F)F)c1)c1cccc(C(F)(F)F)c1,18.4 µM (active),–
CCNc1nc(NCC)nc(N/N=C/c2ccc(O)c(OC)c2)n1,–,-5.07% [at 46.1 µM]
N#Cc1cc([N+](=O)[O-])ccc1NC(=O)COC(=O)c1cnccn1,–,21.5%
Cc1nc(-c2ccc(F)cc2)c(CC(=O)Nc2cc(S(=O)(=O)N3CCCCC3)ccc2C)s1,–,-29.3% [at 46.1 µM]
O=C(CCl)NNc1cccc(Cl)n1,–,5.94% [at 46.1 µM]
COc1ccc(-c2nc3cc([N+](=O)[O-])ccc3o2)cc1OC,–,-1.31% [at 46.1 µM]
COc1cc(C(=O)NCC(=O)NCCSc2ccc(Br)cc2)cc(OC)c1OC,–,-21.6%
CCCC(C(=O)OCCN(CC)CC)(c1ccccc1)c1ccccc1,10 µM (active),–
CCOc1ccc(C2C(C(=O)O)c3ccccc3C(=O)N2CCN2CCOCC2)cc1 (configuration not stated),–,4.39%
CC(C(=O)c1ccc(-c2ccccc2)cc1)[n+]1cccc(Br)c1 (configuration not stated),–,-1.4% [at 46.1 µM]
Cc1cccc2cc(CN(Cc3nnnn3Cc3ccccc3)C3CCCC3)c(=O)[nH]c12,16.4 µM (active),–
Cc1cc(Br)ccc1NC(=O)CN(C)C(=O)CN1C(=O)NC2(CCCC2)C1=O,–,-2.22%
COc1ccc(/C=C/C(=O)NC(=S)N2CCCC(C(N)=O)C2)cc1 (configuration not stated),–,-0.358% [at 46.1 µM]
CCc1ccc(N2CC(C(=O)N3CCCCCC3)CC2=O)cc1 (configuration not stated),–,11% [at 46.1 µM]
CCn1c(=O)c2cc(C(=O)NCCc3ccc(Cl)cc3)sc2c2ccccc21,–,8.62% [at 46.1 µM]
CN1CCN(C(=O)c2cnn(-c3ccccc3)c2NC(=O)c2ccc([N+](=O)[O-])cc2)CC1,–,12.4% [at 46.1 µM]

Structure (SMILES),Potency,"activity change, negative = inhibition"
Cc1ccc(C(=O)OCC(=O)N2CCCCCC2)cc1S(=O)(=O)N1CCOCC1,–,4.19%
CC(C)(c1ccccc1)c1ccc(OCCN)cc1,–,-30.5%
N/C(=N\OC(=O)Nc1ccc(Cl)c(Cl)c1)c1ncc(C(F)(F)F)cc1Cl,–,-4%
N=c1c2c(-c3ccccc3)c(-c3ccccc3)n(Cc3ccccc3)c2ncn1CCCO,5.8 µM (active),–
c1ccc(Nc2nc(N3CCOCC3)c3ccccc3n2)cc1,12.6 µM (active),–
Clc1ccc2c(c1)C1=C(C(c3ccncc3)O2)C(c2ccc(Br)cc2)n2ncnc2N1 (configuration not stated),11.6 µM (active),–
Cc1cccc(N(Cc2ccccc2)C(=O)c2cc(S(=O)(=O)N3CCOCC3)ccc2F)c1,–,-20.3% [at 46.1 µM]
CC(=O)Nc1ccc(NC(=O)CS(=O)(=O)c2cn(CC(=O)N3CCCCC3)c3ccccc23)cc1,–,8.57%
CCCc1nnc(NC(=O)CCC(=O)N2CCN(S(=O)(=O)c3ccc(OC)cc3)CC2)s1,–,1% [at 46.1 µM]
C/C(=N\NC(=O)C1(C)CC1(Br)Br)c1ccc(C)cc1C (configuration not stated),–,-12.7%
O=C(OCCOCn1cc(Br)c(=O)[nH]c1=O)c1ccccc1,–,-4.74% [at 46.1 µM]
CCOC(=O)C1=C(CN2CCc3ccccc32)NC(=O)NC1c1ccc(Cl)cc1 (configuration not stated),16.4 µM (active),–
O=[N+]([O-])c1ccc(C=Nc2ccc(Cl)cc2Cl)s1,5.8 µM (active),–
Cc1cc(NC(=O)CCN2CCN(Cc3ccccc3)CC2)ccc1Br,–,-28.2%
O=C(Nc1ccc(S(=O)(=O)NCC2CCCO2)cc1)c1ccc(F)cc1 (configuration not stated),–,0.454% [at 46.1 µM]
O=c1c2ccccc2ncn1CCc1ccncc1,–,9.16%
Cc1cc(C)nc(N2CCC(C(=O)Nc3ccc4c(c3)OCCO4)CC2)n1,–,-25.8% [at 46.1 µM]
O=C(OC12CC3CC(CC(C3)C1)C2)c1ccc(NCc2cc(O)ccc2O)cc1,4.47 µM (active),–
CC1=NNC(=O)C1CCC(=O)N/N=C(\C)c1ccc(Cl)cc1 (configuration not stated),–,21% [at 46.1 µM]
COC(=O)Cc1ccc(NC(=S)NCc2ccccc2)cc1,–,1.35%
CCOc1ccc(/C=N/NC(N)=S)cc1,–,-4.53%
CSc1nc2ccc(C)cc2c(=O)n1-c1cccnc1,inactive,–
O=C(Cc1ccc(NC(=O)C2CCCN(C(=O)CCc3ccccc3)C2)cc1)Nc1ccc(C(=O)N2CCOCC2)cc1 (configuration not stated),–,-0.35%
COc1cc(/C=N\Nc2nc(-c3cccs3)c(NC(C)=O)s2)ccc1O,–,11.4% [at 46.1 µM]
COc1ccc(CCC(=O)Nc2ccc(Cl)c(S(=O)(=O)N3CCOCC3)c2)cc1OC,6.31 µM (active),–
CN(Cc1ccccc1)C(=O)C(=O)c1cn(CC(=O)N2CCCC2)c2ccccc12,–,8.79% [at 46.1 µM]
